The whole screen tested about 5,500 compounds, of which about 2,000 (36%) were called active. Another 18% or so got no clear call; they are omitted. Cut-off read from the data, not from the text of the source: active = normalized growth mostly below about 0.91 (no sharp cut-off); inconclusive = no clear call, values can overlap the other calls; inactive = mostly above about 0.92. The list shows a part of the results.
Test: chemical genetic growth profiling, strain panel (AID 1159580);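 note: tested at 20 µM; growth read once vehicle control cultures reached saturation at 30 °C; 1 = growth at the plate median or of vehicle wells; lower values mean less growth of the strain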
Details: S. cerevisiae deletion strains, growth OD

Measured: normalized growth

CCOC(=O)c1ncn2c1CN(C)C(=O)c1cc(F)ccc1-2
inactive: locus YAL013W, strain DEP1, hits give low values 0.994 | locus YAL021C, strain ccr4, hits give low values 1.01 | locus YAL026C, strain drs2, hits give low values 1.02 | locus YAL030W, strain snc1, hits give low values 1.02 | locus YAL040C, strain CLN3, hits give low values 1 | locus YBL061C, strain skt5, hits give low values 1.01 | locus YBR009C, strain hhf1, hits give low values 1.03 | locus YBR023C, strain chs3, hits give low values 1.02 | locus YBR171W, strain sec66, hits give low values 1.02 | locus YBR231C, strain swc5, hits give low values 1.02 | locus YBR279W, strain paf1, hits give low values 1.01 | locus YCL011C, strain gbp2, hits give low values 1.01 | locus YCL016C, strain dcc1, hits give low values 1.02 | locus YCL061C, strain MRC1 (second series), hits give low values 1 | locus YCL061C, strain MRC1, hits give low values 1.02 | locus YCL069W, strain vba3, hits give low values 1.01 | locus YCR088W, strain abp1, hits give low values 1.02 | locus YDL005C, strain med2, hits give low values 1.02 | locus YDL040C, strain nat1, hits give low values 1.02 | locus YDR001C, strain nth1, hits give low values 1.02 | locus YDR069C, strain doa4, hits give low values 1.03 | locus YDR137W, strain rgp1, hits give low values 1 | locus YDR150W, strain NUM1, hits give low values 1.01 | locus YDR159W, strain sac3, hits give low values 1.03 | locus YDR195W, strain ref2 1.02 | locus YDR297W, strain sur2, hits give low values 1.01 | locus YDR334W, strain swr1, hits give low values 1.02 | locus YDR335W, strain msn5, hits give low values 1.02 | locus YDR363W, strain ESC2, hits give low values 0.997 | locus YDR392W, strain spt3, hits give low values 0.994 | locus YEL003W, strain gim4, hits give low values 1.02 | locus YEL037C, strain rad23, hits give low values 1.01 | locus YEL061C, strain CIN8 (second series), hits give low values 1.02 | locus YER002W, strain NOP16, hits give low values 0.993 | locus YER015W, strain faa2, hits give low values 1.01 | locus YER016W, strain bim1, hits give low values 1.01 | locus YER111C, strain swi4, hits give low values 1.01 | locus YER155C, strain BEM2 (second series), hits give low values 1.01 | locus YFR010W, strain ubp6, hits give low values 1.02 | locus YGL167C, strain pmr1, hits give low values 1.03 | locus YGL173C, strain kem1, hits give low values 1.02 | locus YGL227W, strain vid30, hits give low values 1.02 | locus YGL240W, strain doc1, hits give low values 1.04 | locus YGL253W, strain hxk2, hits give low values 1.02 | locus YGR078C, strain PAC10, hits give low values 1.01 | locus YHR013C, strain ard1, hits give low values 1.03 | locus YHR027C, strain rpn1, hits give low values 1.01 | locus YHR030C, strain SLT2, hits give low values 0.986 | locus YHR079C, strain IRE1, hits give low values 0.997 | locus YHR142W, strain chs7, hits give low values 0.972 | locus YJL092W, strain hpr5, hits give low values 1.02 | locus YJL095W, strain BCK1 (second series), hits give low values 1.02 | locus YJL095W, strain BCK1, hits give low values 0.997 | locus YJL115W, strain asf1, hits give low values 1.02 | locus YJL129C, strain trk1, hits give low values 1.01 | locus YJL154C, strain vps35, hits give low values 1.02 | locus YJL164C, strain tpk1, hits give low values 1.02 | locus YJL166W, strain qcr8, hits give low values 1.03 | locus YJL187C, strain SWE1, hits give low values 1.02 | locus YJR066W, strain TOR1, hits give low values 0.93 | locus YJR075W, strain HOC1, hits give low values 1 | locus YKL160W, strain elf1, hits give low values 1.01 | locus YKR026C, strain gcn3, hits give low values 1.01 | locus YKR091W, strain srl3, hits give low values 1.01 | locus YLL001W, strain dnm1, hits give low values 1.01 | locus YLL026W, hits give low values 1.02 | locus YLL041C, strain sdh2, hits give low values 1.02 | locus YLR027C, strain aat2, hits give low values 1.02 | locus YLR113W, strain HOG1, hits give low values 1.01 | locus YLR221C, strain rsa3, hits give low values 1.02 | locus YLR258W, strain gsy2, hits give low values 1.02 | locus YLR262C, strain YPT6 (second series), hits give low values 1.02 | locus YLR320W, strain mms22, hits give low values 1.03 | locus YLR342W, strain FKS1, hits give low values 1.02 | locus YLR357W, strain rsc2, hits give low values 1.03 | locus YLR370C, strain arc18, hits give low values 1.02 | locus YLR384C, strain iki3, hits give low values 1.02 | locus YML120C, strain ndi1, hits give low values 1 | locus YMR058W, strain fet3, hits give low values 1.02 | locus YMR125W, strain sto1, hits give low values 1.03 | locus YMR129W, hits give low values 1.01 | locus YMR205C, strain PFK2, hits give low values 1.03 | locus YMR231W, strain pep5, hits give low values 1.01 | locus YMR307W, strain GAS1, hits give low values 0.985 | locus YNL071W, strain lat1, hits give low values 1.01 | locus YNL175C, strain NOP13, hits give low values 0.999 | locus YNL183C, strain NPR1, hits give low values 0.938 | locus YNL197C, strain WHI3, hits give low values 0.999 | locus YNL209W, strain ssb2, hits give low values 1.02 | locus YNL224C, strain SQS1, hits give low values 1 | locus YNL248C, strain rpa49, hits give low values 0.992 | locus YNL322C, strain KRE1 (second series), hits give low values 1.01 | locus YNR049C, strain mso1, hits give low values 1.02 | locus YOR001W, strain rrp6, hits give low values 1.01 | locus YOR070C, strain gyp1, hits give low values 1.02 | locus YOR080W, strain dia2, hits give low values 1.02 | locus YOR083W, strain WHI5 (second series), hits give low values 1.03 | locus YOR083W, strain WHI5, hits give low values 0.997 | locus YOR106W, strain vam3, hits give low values 1.01 | locus YOR231W, strain MKK1, hits give low values 0.983 | locus YOR265W, strain rbl2, hits give low values 1.02 | locus YOR270C, strain vph1, hits give low values 1.02 | locus YOR290C, strain snf2, hits give low values 1.01 | locus YPL051W, strain arl3, hits give low values 1.01 | locus YPL055C, strain LGE1, hits give low values 1.01 | locus YPL078C, strain atp4, hits give low values 1 | locus YPL106C, strain sse1, hits give low values 1.04 | locus YPL240C, strain hsp82, hits give low values 1 | locus YPL256C, strain CLN2, hits give low values 0.973

Source: PubChem BioAssay AID1159580 (chemical genetic matrix, 2015)
